Laboratory results reported in the supplement of paper PMC6555819.

Each sequence was assayed on VDR:RXRa (NR concentration 270 nM, RXRa partner concentration 90 nM) (assay: PBM binding z-score (relative to random genomic background probes); higher = stronger binding; sequences stand for … in GC…GCGATTGACAGCGTAGAATGAAGG).
Description: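 Protein-binding microarray (Agilent 4x180K custom design, double-stranded 60-nt probes: 5' GC cap, 34-nt variable region, 24-nt constant primer region; full probe sequence given). Purified or IVT nuclear receptor:RXRα heterodimers (3:1 NR:RXRα, mostly 270:90 nM) or homodimers were incubated for 1 h in PBS with 2% milk and no ligand, then detected with Alexa488 antibodies. Fluorescence from o1-orientation probes (~5 replicates averaged) was converted to z-scores against 500 random hg19 background probes. Variable regions are seed direct-repeat (DR0–DR5) sites, all their single-nucleotide variants and half-site ablations.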

| Sequence | PBM binding z-score |
| --- | --- |
| ATCTCTAGGTAAAACTTCAGTGAATCCCGAGGAT | -0.0846 |
| CATACAGGGTCAGCCAGGCCAGAGTAGGGACGGC | 4.58 |
| ATCTCTAGGTAACCAAATTCAGTGAATGCCGAAC | 0.296 |
| CCTACTGGGCCATGAGGTCATTGATATCAACGTT | 4.43 |
| CCTGCTAGGTCATGGTCACCTAATCTACAGTATG | 2.03 |
| TTCCCAAGGTGAGCTGAGGTCGTTGATCCAACTC | 4.13 |
| GAAACGAGGGCATTCGAGTTGATAGCATGGCGAT | 3.97 |
| TAGCCTAGGTCATCCAGGGGCCAGTATAGAAAGC | 3.1 |
| ACAGACAGGTGAGTGAAGGTAACGCAGCTGGACG | -0.28 |
| CCTACTGGGCCACGAAAGGTCATTGTTTCAGTGA | 4.25 |
| TTATATAGGTAATACAGGTGAAAGTCGGCATCTA | 0.727 |
| CGTCCAAGGTCAGTGCTAGGTCAGTGAAAGCATT | 3.71 |
| TAGCCTAGGTCATGCGGGCCAGTGTAGTGTCGGC | 2.74 |
| CCTTACGGGTCACGAGATTATAGCACGACGAGCG | 3.55 |
| ATATGTAGGTTACATCCGGGCCATTCAGGCTATG | 0.659 |
| CCAAACAGGTGAGAAGGTAACTCAGCCTCGATTA | -0.0119 |
| GATGCAGGGTCAGCTAGAGGCCAGAGTATGGAAA | 3.11 |
| TCATATAGGAAAAGGTGAAAGTCGAACGATATGA | 0.862 |
| TTACCAAGGTGAAAGGTCTTTGATGCACGCCTTG | 0.479 |
| TCTTGTAGATCAACAGGAGGTTACGAAAGATCGA | 0.945 |

| Sequence | PBM binding z-score |
| --- | --- |
| AGAATGAGGTTATACGTAGATCAGGAAAGAAAGT | 1.51 |
| TGAATGAGGCTAAAGATCAGGGAACGTGGCGTCG | -0.503 |
| AGTCAAAGTTCAACTAGGTAACGTAAGATATGCT | 4.61 |
| ATCTCTAGGTAAAGATTGTTCAGTGAATGCAAAT | 0.327 |
| TCAGACAGGTTAAGGTAACTCAGGTACGCAGTCG | 1.53 |
| TCATATAGGTAAACAGGTGAAAGTTCGTAAGTTA | 1.98 |
| GCTAGCAGGCCCTTTGGGTCACTCAATGACGGGC | -0.206 |
| ATCTCTAGGTAAAGTTCCGTGAAAGATCGATAGA | 0.335 |
| TCATATAGGTAAAGGGGAAAGTCGAACGATATGA | 0.735 |
| TCTGCTAAGTCAACGATGGTCAGCTAATCTGCTA | -0.644 |
| ATCTCTAGGTAAAGATAGCTCAGTGAATGCAAAT | -0.433 |
| CCTACTGGGCCAAAAAGGTCAGTGATGCCGATAA | 2.91 |
| GGAACGAGGGCAAGCTGATAGCAGAGTTTGATGG | 0.0958 |
| CCTACTGGGCCACGAAAGGTCGTTGATTCAGTGA | 1.74 |
| TCAATGAGGTTATAAGATCAGGGAACGTTGCAAA | 1.22 |
| CCTGCTAGGTCAATGGTCAGCTTAAGCAGCTCGC | 1.03 |
| ACTCGGAGGACAACGGTCAGAGCTACGCCAGTGA | -0.667 |
| CTCGAAAGGTCGTGCTCAGGTGAGCATACCAAAC | 3.27 |
| ATCTCTAGGTAGCCAAGTTCAGTGAATGCCGAAC | 2.24 |
| TCATATAGGTTAATGCTAGGTGAAAGTCCGATCT | 1.43 |
